# Laboratory results from PubChem BioAssay (NCI).
# The panel holds about 83,000 compounds, 20% with a hit somewhere; the sample as a whole holds those more often.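 Cell lines were cultured in 96-well plates, exposed to a single compound concentration, and assessed for percent growth 48 hours later.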 Values without a mark were called inactive. Calls of active or inactive are those of the source. Rule for the calls: active = growth percent below 10; inactive = the rest.
# Test system: UACC-62 melanoma
# Assay: NCI-60 one-dose screen, 48 h (100 = growth as untreated, 0 = no growth, -100 = all killed)
# Conditions: 10 µM unless noted
row,SMILES,growth
1,COc1ccc(Sc2ccc3[nH]c(=O)nc(N)c3c2)cc1,105%
2,CCN1C(=O)C2(Nc3ccccc3S2)c2cc(C)ccc21 (configuration not stated),102%
3,CCOC(=O)c1cn2c3c(cc(F)cc3c1=O)C(CC)c1ccccc1C2 (configuration not stated),105%
4,Cc1nn(CC(=O)O)c2c1C(=O)CC(C)(C)C2,91%
5,O=C1/C(=C/c2ccc(Oc3ccccc3)cc2)N=C(c2ccccc2)N1CCc1cccs1,72%
6,COc1cccc(C2C3=C(COC3=O)N(CCO)c3cc4c(cc32)OCO4)c1 (configuration not stated),18.3%
7,COc1ccc2c(c1)c(=O)oc1c(C)c(OCC(C)=O)ccc12,64.3%
8,CC1=C(C/C=C(\C)CCC[C@H](C)CCC[C@H](C)CCCC(C)C)C(=O)c2ccccc2C1=O,105%
9,O=S(=O)(OCCO)c1ccccc1,94.2%
10,COc1ccc(-c2nc3sccn3c2/C=C/C(=O)c2cc(OC)c(OC)c(OC)c2)cc1OC,15.3%
11,Cc1nc(NN)c([N+](=O)[O-])c(NN)n1,97.3%
12,COc1cc(/C=C2\C(=O)N(c3c(Cl)cccc3Cl)c3ccccc32)cc(OC)c1O,47.5%
13,COc1cc(C2C3=C(COC3=O)N(CCO)c3cc4c(cc32)OCO4)cc(OC)c1O (configuration not stated),26.2%
14,COc1ccccc1CNCCCCCCCCCCCCN1C(=O)c2ccc3c4c(ccc(c24)C1=O)C(=O)N(CCCCCCCCCCCCNCc1ccccc1OC)C3=O,105%
15,CCCCCCCCCCCCCCCC[N+]1(C)CCOCC1,46.9%
16,Cn1cc(C(=O)NCCC(=N)N)cc1NC(=O)CN=C(N)N,98%
17,Nc1cccc2c(=S)c3ccccc3[nH]c12,87.6%
18,CCN1CCN(c2nc3ccccc3c3c(=O)c4cc(F)ccc4sc23)CC1,44.1%
19,Cc1ccc(N(CSc2ccc(Cl)cc2)CSc2ccc(Cl)cc2)cc1,60%

row,SMILES,growth
1,O=C1C(Cl)=C(NCCCN2CCOCC2)C(=O)c2ccccc21,94.8%
2,O=[N+]([O-])c1ccc(O)c2ncccc12,29.1%
3,O=C(Nc1ccccc1)Oc1cccc2cccnc12,108%
4,Cc1ccc(C)c2c1sc1nc3nc4sc5ccccc5n4c(=N)c3c(=O)n12,120%
5,O=C(c1ccccc1)C(Br)C(Br)c1cccc([N+](=O)[O-])c1 (configuration not stated),81.4%
6,COc1cc(/C=C2\C(=O)Nc3ccccc32)cc(OC)c1O,72.1%
7,O=c1ccc2ccccc2o1,98.4%
8,Cc1nc(-c2ccccc2)cc2c(O)c(C(=O)N/N=C/Cc3ccccc3)[nH]c(=O)c12,109%
9,CN1CCc2cccc3c2C1Cc1ccc(O)c(O)c1-3 (configuration not stated),105%
10,COc1cccc(C2C3=C(COC3=O)N(CCO)c3cc4c(cc32)CCC4)c1 (configuration not stated),8.14% (active)
11,COc1cc(CNCCCN2C(=O)c3ccc4c5c(ccc(c35)C2=O)C(=O)N(CCCNCc2cc(OC)c(OC)c(OC)c2)C4=O)cc(OC)c1OC,-90.2% (active)
12,O=C1C=CC(=O)N1CCCCCCCCCCN1C(=O)C=CC1=O,102%
13,CCCCC/C=C\C/C=C/CCCCCCCCNC(=O)Nc1ccc([N+](=O)[O-])cc1,68.4%
14,Clc1ccc(C2=NN(c3ccccc3)[C@H](c3cn(-c4ccccc4)nc3-c3ccccc3)C2)cc1,107%
15,OB(O)c1ccccc1,109%
16,COc1cccc2c(=O)c3c(sc12)c(NCCN(C)C)nc1ccccc13,57%
17,O=C(N/N=C/c1ccc(F)cc1)c1[nH]c2ccc(I)cc2c1-c1ccccc1,35.2%
18,COc1ccc(-c2nc3sc(C)cn3c2/C=C/C(=O)c2cc(OC)c(OC)c(OC)c2)cc1,36.7%
